Bioassay records deposited in PubChem by National Center for Advancing Translational Sciences (NCATS).
An excerpt weighted towards active compounds, which were near 21% of everything screened.
CHX counter: Cycloheximide Counterscreen for Small Molecule Inhibitors of Shiga Toxin; cell reporter, cycloheximide protein synthesis inhibition counterscreen; max response, %; actives 12% (n = 300,000); in the data active = max response mostly above about 13%, no sharp cut-off; inactive = mostly below about 14%; note: read at 38.3 µM for the half of the compounds with a filed dose; 0% is about no effect
Shiga toxin inh: A qHTS for Small Molecule Inhibitors of Shiga Toxin; Vero cells, Shiga toxin protein synthesis inhibition reporter; inhibition, % at 38.7 µM; actives 9.2% (n = 290,000); AID 2315, 2010; in the data active = inhibition mostly above about 28%, no sharp cut-off; inactive = mostly below about 43%; note: 0% is about no effect
HCMV inh: qHTS Assay for inhibitors of the human cytomegalovirus (HCMV). HFF cells, HCMV-luciferase reporter, 72 h; stronger effect = lower value. activity change, negative = inhibition, % at 57.5 µM. actives 4.5% (n = 410,000); in the data active = activity change below about -60%; inconclusive = no clear call, values can overlap the other calls; inactive = above about -39%; note: % is set by controls: 0 for no effect and ±100 for the full control effect
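Compounds were evaluated in HFFs infected with an HCMV luciferase reporter virus (MOI 1 PFU/cell). Luciferase in lysates collected 72 h post infection served as the replication measure.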
HCV inh: qHTS Assay for Inhibitors of Hepatitis C Virus (HCV); Potency, µM (series often up to 41.8 µM), inactives show at the highest dose activity change, negative = inhibition, hits mostly inhibitors; AID 651820, 2012; actives 3.4% (n = 340,000); Huh7.5.1 HCVcc-Cre infection, luciferase reporter, 44 h; note: potency is the fitted concentration of half-maximal effect; % is set by controls: 0 for no effect and ±100 for the full control effect
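Seed cells (1,000/well) for 4 h; treat with compound and infect with HCVcc-Cre, moi about 0.5. Incubate 44 h, then detect luciferase activity.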
Pf growth 48h: Primary qHTS for delayed death inhibitors of the malarial parasite plastid, 48 hour incubation; P. falciparum luciferase growth in erythrocytes, 48 h; actives 5.9% (n = 310,000); Potency, µM (titrated, usually from 28.7 µM), inactives show top-dose activity change, negative = inhibition, usual class: inhibitors; note: potency is the fitted concentration of half-maximal effect; % is set by controls: 0 for no effect and ±100 for the full control effect
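Luminescence readout; reporter = integrated firefly luciferase in P. falciparum. RBC culture at 2% hematocrit, 0.1% parasitemia final, 37 C/5% CO2; decreased signal taken as growth inhibition.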
Pf growth 96h: Primary qHTS for delayed death inhibitors of the malarial parasite plastid, 96 hour incubation; AID 504834, 2011; P. falciparum luciferase reporter growth, 96 h; actives 6.9% (n = 320,000); Potency, µM (titrated, usually from 28.7 µM), inactives show top-dose activity change, negative = inhibition, most hits filed as inhibitors; note: potency is the fitted concentration of half-maximal effect; % is set by controls: 0 for no effect and ±100 for the full control effect
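Erythrocytes infected with luciferase-expressing P. falciparum were dispensed at 2% hematocrit and 0.05% parasitemia (final), then incubated with compounds 96 hours at 37 C in 5% CO2. Luminescence after detection reagent addition reported growth.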
* marks the source's active call; other numbers are inactive results; ? = inconclusive; . = not tested or not shown; [ ] = remark or other dose. Unless noted, calls come from the whole dose curve; as a rule, active = well fitted inhibition curve with a large enough effect; inconclusive = small, poorly fitted or top-dose-only effect, or another doubt; inactive = no such curve, though single readings can be large or run the other way.

SMILES	CHX counter	Shiga toxin inh	HCMV inh	HCV inh	Pf growth 48h	Pf growth 96h
O=C(c1ccco1)N1CCCC(N2CCN(c3cccc(C(F)(F)F)c3)CC2)C1 (stereo not given)	-1	-2	24	22µM*	10µM*	15%
Cc1ccccc1C(=O)Nc1cccc(C(=O)N/N=C/c2ccccn2)c1	12*	26	-26	14%	-17%	14%
Clc1ccc(Cc2nnc(-c3ccccc3Br)o2)cc1	22*	39*	32	-5%[8.37 µM]	-13%	-109%
COc1ccc(N(C(=O)Cn2nnc3ccccc32)C(C(=O)NCc2ccco2)c2ccc(C)o2)cc1 (stereo not given)	30*	29	-22	1%	?	?
O=C(O)c1ccc(Cl)cc1NC(=O)C1CCCO1 (stereo not given)	-4	-3	47	.	-3%	14%
CCOc1cc(NC(=S)NCC2CCCO2)c(OCC)cc1NC(=O)c1cccc(F)c1 (stereo not given)	18	6	4	?	?	8%
CC(C)(CO)CNc1ccn2nccc2n1	.	.	-70*	.	.	.
Nc1nnc(CCCCCc2nnc(N)s2)s1	9	2	-29	18%	?	1%
N/C(=C\C(=O)c1cc(Cl)ccc1O)C(Cl)(Cl)Cl	13*	24	0	?	2.9µM*	10µM*
COc1ccc(/C=C(\NC(=O)c2cccs2)C(=O)NN)cc1OC	3	-10	31	12%	-7%	8%
Cc1cc(C(=O)Nc2nnc(C3CCCCC3)s2)no1	16	40	112	-2%	28%	209%
COC(=O)c1cc(-c2ccc(S(=O)(=O)N3CCCCC3)cc2)c(C(F)(F)F)s1	9	20	-23	-16%	12µM*	?
COc1ccc(-n2ccnc(NCc3ccc(Cl)cc3)c2=O)cc1	.	.	-35	.	.	.
Cn1c(CC(=O)Nc2ccccc2)nnc1SCC(=O)NC1=NCCS1	-6	-11	-4	-2%	-1%	2.6µM*
CCOC(=O)/C=C(\C)N1N=C(c2ccccc2)CC1c1ccccc1 (stereo not given)	42*	100*	216	8%	112%	18%
COc1ccc(-n2c(=O)c3c4c(sc3n(CC(=O)C(C)(C)C)c2=O)CCCC4)c(OC)c1	.	.	-34	.	.	.
O=[N+]([O-])c1c(Nc2ccccc2O)cc(Cl)c2nonc12	-10	1	-97*	11µM*	12µM*	2%
CCCn1c(Nc2nc3ccccc3n2C)nc2ccccc21	-4	-7	-100*	?	7.4µM*	7.4µM*
COc1ccc(CCNC(=O)CCc2nnc(Cc3ccc4c(c3)OCO4)o2)cc1	-3	9	2	-13%	-11%	34%
Cc1[nH]c2ccc(F)cc2c1CCN(Cc1cccnc1)C(=S)Nc1cccc(F)c1	-3	-5	-33	-13%	13µM*	?
CCOC(=O)C1=C(C)N=c2s/c(=C\c3ccc(OCC(=O)O)cc3)c(=O)n2C1c1ccc(OC(C)C)cc1 (stereo not given)	1	2	-35	9%	?	0.41µM*
O=C(c1ccc(OCc2cn3ccccc3n2)cc1)N1CCN(S(=O)(=O)c2ccccc2F)CC1	.	.	-7	?	?	?
COc1cccc(COC(=O)Nc2ccccc2F)c1	29*	117*	115	-5%	263%	330%
CCOC(=O)C1=C(C)N(C)C(=S)NC1c1ccccc1Cl (stereo not given)	2	-9	-17	18%	0%	?
Cc1ccc(CN(C(=O)c2ccco2)C(C(=O)NC2CCCC2)c2ccc(N3CCOCC3)cc2)cc1 (stereo not given)	-3	1	-11	?	10µM*	-18%
SMILES	CHX counter	Shiga toxin inh	HCMV inh	HCV inh	Pf growth 48h	Pf growth 96h
COc1ccc2c(c1)c1c(c(=O)n(-c3ccccc3C)c(=O)n1C)n2C	.	.	-10	.	.	.
COc1cccc2c1C(=O)c1c(O)c3c(c(O)c1C2=O)C[C@](O)(C(C)=O)C[C@H]3O[C@@H]1C[C@@H](N)[C@@H](O)[C@@H](C)O1	.	.	-100*	8.9µM*	0.93µM*	1.2µM*
Cc1ccccc1-c1cc2nccc(-c3cc(Cl)ccc3O)n2n1	.	.	16	.	.	.
Cc1ccccc1C(=O)N/N=C1\SCC(=O)N1Cc1ccco1	-3	-11	0	3%	-11%	39%
COc1ccc(C(=O)Nc2ccc3nc(C)sc3c2)cc1S(=O)(=O)N1CCOCC1	.	.	-21	.	.	.
CCn1c(COc2ccccc2C)nnc1SCC(=O)CC(=O)Nc1ccccc1	5	-2	28	-21%	10µM*	26%
C[C@@H]1CN([C@@H](C)CO)C(=O)CCCn2cc(nn2)CO[C@H]1CN(C)C(=O)c1ccc2ccn(C)c2c1	.	.	12	.	.	.
Cc1ccc(S(=O)(=O)NNc2c3ccccc3nc3ccc(Cl)cc23)cc1	.	.	-23	.	.	.
O=S(=O)(c1cccc(S(=O)(=O)N2CCN(c3ncccn3)CC2)c1)N1CCOCC1	-1	-2	-9	10%	-24%	12µM*
O=C(NCc1ccccc1)c1cccc(NC(=O)c2ccccc2)c1	.	.	-11	?	.	.
O=C(Cc1ccc2c(c1)OCCO2)c1c(O)cc(O)cc1O	32*	57*	2	9%	40%	-1%
Cc1ccc(NC(=O)C(=O)Nc2ccc(C)cn2)nc1	50*	85*	38	8%	84%	?
Cc1ccc(Nc2nc(-c3sc(NC(=O)c4ccc([N+](=O)[O-])cc4)nc3C)cs2)cc1	1	-6	.	.	9.3µM*	2.6µM*
COc1ccccc1C(=O)Nc1cc(Cl)ccc1-n1cncn1	3	5	42	?	?	?
CCCCNc1c(-c2ccc(OC)c(Sc3ccc(OC)cc3)c2)nc2cnccn12	.	.	21	?	.	.
Cc1cc(NC(=O)c2ccc(F)cc2)no1	33*	91*	20	-3%	74%	5%
COc1cccc(CN(C)C(=O)CCN=C2NS(=O)(=O)c3ccccc32)c1	.	.	27	10%	.	.
Cc1cccc(NC(=O)CCS(=O)(=O)c2cccc3nonc23)c1C	-7	-6	-26	26%	11%	-15%
CC(=O)Nc1ccc(C(=O)Nc2cccc(-c3cnc4ccccc4n3)c2)cc1	18	30	-5	?	9%	46%
CCOC(=O)c1nc(NCc2ccccc2)c2ccccc2n1	40*	116*	-40	-28%	0%	-4%
Cc1ccc(N(CC(=O)Nc2ccccc2-c2ccccc2)S(=O)(=O)c2ccccc2)cc1	1	-4	-70*	10µM*	?	6.6µM*
CC(=O)Nc1ccc(NC(=O)c2cc(=O)c3cc(C)c(C)cc3o2)cc1	-4	-4	27	-9%	.	?
Cc1ccc(CN2CCCN(CC(=O)Nc3ccc(C)cc3C)S2(=O)=O)cc1	.	.	0	.	.	.
